Source: PubChem BioAssay (several laboratories)
FGF22 binding: binders of recombinant human FGF22 by thermal shift | activity (Tm shift, normalised), % at 9.99 µM | SYPRO orange fluorescence; percent of sucrose octasulfate shift, DMSO zero | AID 651658 | actives 1.5% (n = 340,000);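 active means mean Tm shift, scaled 0 neutral to 100 positive control, at about 1.3% or above, every replicate too, limit read from the data; inconclusive means no clear call, values can overlap the other calls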
MLL AF4-AF9 inh: MLL-AF4/AF9 protein interaction inhibition | P42568 | AlphaScreen, biotin-AF4 peptide binding to FLAG-AF9 | inhibition, % at 10 µM | actives 0.47% (n = 350,000);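 active means every replicate reaching a set inhibition limit, whatever the replicate mean, cut at about 25% in these data; inconclusive means mean inhibition reaches that limit but some replicates miss it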;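 further: 0% = plate neutral control median and 100% = total signal loss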
Target sequence (P42568 whole entry, looked up): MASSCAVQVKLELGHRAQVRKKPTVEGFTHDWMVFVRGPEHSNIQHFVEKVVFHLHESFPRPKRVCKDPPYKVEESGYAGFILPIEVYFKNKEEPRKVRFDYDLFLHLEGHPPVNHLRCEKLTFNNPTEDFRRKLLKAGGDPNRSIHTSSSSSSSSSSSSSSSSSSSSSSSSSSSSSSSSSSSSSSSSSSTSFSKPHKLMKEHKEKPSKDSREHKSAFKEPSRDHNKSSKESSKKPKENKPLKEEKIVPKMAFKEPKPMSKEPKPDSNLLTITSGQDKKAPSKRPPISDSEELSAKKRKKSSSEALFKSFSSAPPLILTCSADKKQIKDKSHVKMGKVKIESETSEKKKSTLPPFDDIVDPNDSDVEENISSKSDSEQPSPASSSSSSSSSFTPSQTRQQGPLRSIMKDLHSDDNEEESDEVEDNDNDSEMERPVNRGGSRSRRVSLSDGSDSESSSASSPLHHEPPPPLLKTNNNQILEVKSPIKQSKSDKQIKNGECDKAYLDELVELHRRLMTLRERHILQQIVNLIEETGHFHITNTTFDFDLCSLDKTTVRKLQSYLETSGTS
Wnt act: activates Wnt/beta-catenin signaling in a reporter cell assay | actives 1.2% (n = 300,000) | AID 743398 | activator, plate reader | activation, % at 9.35 µM; in the data active means activation above about 30%, passing the limit was not always enough; inconclusive means no clear call, values can overlap the other calls;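 further: 0% = neutral control wells and 100% = positive control wells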
SMARCA2 activ: increases SMARCA2 function in MMTV reporter cells; activation, % at 9.1 µM; actives 1% (n = 370,000); MG213 cells, MMTV-luciferase reporter, dexamethasone, overnight; in the data active means activation above about 7.8%;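 further: 0% = vehicle wells and 100% = reference activator wells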
esBAF inh: SWI/SNF esBAF complex inhibition | mouse ES cells, Bmi1-luciferase knock-in reporter, 24 h; 100% = twice the neutral-well signal | reporter increase, % at 12.5 µM | actives 2% (n = 350,000); in the data active means activation above about 40%; inconclusive means no clear call, values can overlap the other calls;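 further: 0% = median of the plate's neutral control wells and 100% = double that signal; a rise in the Bmi1 reporter signal indicates esBAF inhibition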
MITF TRPM1 HTS: increases MITF-driven TRPM1 promoter luciferase signal; SK-MEL-5 TRPM1-promoter luciferase, 24 h; % of positive control, neutral wells = 0; activation, % at 12.5 µM; actives 0.75% (n = 300,000); AID 588334;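 active means mean activation of at least 80% with every replicate also reaching 80%; inconclusive means mean reaches 80% but some replicate falls short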;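 further: 0% = neutral control wells and 100% = parthenolide positive control wells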
SMARCA2 act conf: confirmation of SMARCA2 (BRM) function activators | shares compounds with SMARCA2 activ | MG213 cells, MMTV-luciferase with dexamethasone, luminescence, overnight; MG213 cells expressing E1A, Rb sequestered; DMSO wells 0%, reference activator 100% | activation, % at 9.1 µM | actives 30% (n = 3,500) | AID 652260;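 active means activation above its plate's cutoff, the mean activation of tested wells plus 3 SD, cut at about 7.9% in these data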
VP16 Luc act: counter-screen for SMARCA2 activators: GAL4-VP16 luciferase reporter activation | HEK293 GAL4-VP16 pG5luc reporter, luciferase luminescence; scaled: DMSO wells 0%, SAHA wells 100% | activation, % at 9.1 µM | shares compounds with SMARCA2 activ | actives 41% (n = 3,500);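 active means activation above the solvent-only control well mean plus 3 SD, averaged across control plates, cut at about 5.2% in these data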
An asterisk follows results filed as active. Most compounds without a hit are left out; they make up all but 4.3% or so of the library.

For COc1ccccc1CNC(=O)C[C@H]1CC[C@@H]2[C@@H](COc3ccc(NC(=O)Nc4ccc(F)c(F)c4)cc3C(=O)N2C)O1 the results were FGF22 binding 0, MLL AF4-AF9 inh -3 and esBAF inh -5.
`Clc1ccc(OCCSc2ncccn2)c2ccccc12` gave Wnt act 14, SMARCA2 activ 6, esBAF inh 20 and MITF TRPM1 HTS 41.
For O=C(Nc1nc(=O)c2ccccc2s1)c1ccccc1 the results were Wnt act 39*, SMARCA2 activ 24*, MITF TRPM1 HTS 23, SMARCA2 act conf 6 and VP16 Luc act 9.6*.
For Cn1c(SCC(=O)N2CCN(c3ccccc3)CC2)nnc1-c1c[nH]c2ccccc12 the results were FGF22 binding 0, MLL AF4-AF9 inh -2, Wnt act 2, SMARCA2 activ -1 and esBAF inh -2.
Screening CCCNCc1cc(Cl)c(OCC)c(Cl)c1 returned Wnt act -3, SMARCA2 activ 9.1*, esBAF inh 7, SMARCA2 act conf -4 and VP16 Luc act -1.
CCC1CCCCN1C(=O)c1cc(-c2ccc(Cl)c(Cl)c2)on1 (stereo not drawn) was read as SMARCA2 activ -1, esBAF inh 24 and MITF TRPM1 HTS 42.
Screening CCC(=O)N1[C@@H]2c3cccc(=O)n3C[C@H]1[C@H](CO)[C@H]2C(=O)NC1CCC1 returned FGF22 binding 0, MLL AF4-AF9 inh 0 and esBAF inh 1.
CN=C1S/C(=C\c2ccc(O)c(OC)c2)C(=O)N1C was read as FGF22 binding 0, MLL AF4-AF9 inh -2, Wnt act 52*, SMARCA2 activ 8.9*, SMARCA2 act conf 7 and VP16 Luc act 14*.
CCCCC#Cc1cncc(C(=O)NN)c1 was read as FGF22 binding 0, MLL AF4-AF9 inh 2, Wnt act -1, SMARCA2 activ -2, esBAF inh -5 and MITF TRPM1 HTS -3.
For O=C1CNC(=S)N1CCOc1ccccc1 the results were FGF22 binding 0, MLL AF4-AF9 inh -2, Wnt act -1 and SMARCA2 activ -1.
For Cc1ccccc1C(=O)NC(CC(C)C)C(=O)OCc1cc(=O)n2cc(Br)ccc2n1 (stereo not drawn) the results were SMARCA2 activ 9.4*, MITF TRPM1 HTS 60, SMARCA2 act conf 5 and VP16 Luc act 8.8*.
COc1ccc(-c2cc(-c3nnc4sc(-c5cccs5)nn34)[nH]n2)cc1 was read as SMARCA2 activ 8.5*, SMARCA2 act conf 7 and VP16 Luc act 8.1*.
`CCc1nc(SCc2cc(Cl)ccc2OC)n[nH]1` gave SMARCA2 activ 9.4*, esBAF inh 2, MITF TRPM1 HTS 5, SMARCA2 act conf -1 and VP16 Luc act 0.
O=C(c1cc(-c2ccccc2O)on1)N1CCc2ccccc2C1 was read as FGF22 binding 0, MLL AF4-AF9 inh -4, Wnt act 0, SMARCA2 activ 8.6*, esBAF inh 15, MITF TRPM1 HTS 24, SMARCA2 act conf 2 and VP16 Luc act 1.
`OCCCCCN=c1cc(-c2ccccc2)oc2ccc(Cl)cc12` gave SMARCA2 activ 13*, esBAF inh 78*, MITF TRPM1 HTS 3, SMARCA2 act conf 19* and VP16 Luc act 1.
O=C(C[C@@H]1C=C[C@H](NC(=O)C2CCC2)[C@@H](CO)O1)NCCCN1CCOCC1 was read as FGF22 binding 0, MLL AF4-AF9 inh 0 and esBAF inh 3.
Cc1nc(SCC(=O)N2CCc3ccccc32)n[nH]1 was read as SMARCA2 activ 8.7*, MITF TRPM1 HTS 11, SMARCA2 act conf 8.6* and VP16 Luc act 4.
Screening CC(=O)Cc1nsc(Nc2ccc(F)cc2)n1 returned FGF22 binding 0, MLL AF4-AF9 inh -3, Wnt act -1, SMARCA2 activ -1, esBAF inh 21 and MITF TRPM1 HTS 9.
`Cc1ccnc(N2C(=O)c3cccc4c([N+](=O)[O-])ccc(c34)C2=O)c1` gave FGF22 binding 0, MLL AF4-AF9 inh -7, Wnt act 27, SMARCA2 activ 9.9*, esBAF inh -1, MITF TRPM1 HTS -11, SMARCA2 act conf -14 and VP16 Luc act 4.
Screening CS(=O)(=O)N1CC(=O)N2[C@H](C1)[C@@H](c1ccc(C#CCc3ccccc3)cc1)[C@@H]2CO returned FGF22 binding -1 and MLL AF4-AF9 inh 2.
`CCNC(=O)[C@@H]1[C@@H](CO)[C@@H]2Cn3c(ccc(/C=C/c4ccccc4)c3=O)[C@H]1N2C(=O)c1ccncc1` gave FGF22 binding 0, MLL AF4-AF9 inh -2 and esBAF inh -3.
`C[C@H](CO)N1C[C@H](C)[C@H](CN(C)Cc2ccc(C(F)(F)F)cc2)Oc2c(NC(=O)c3nc4ccccc4s3)cccc2C1=O` gave FGF22 binding 0, MLL AF4-AF9 inh -1 and esBAF inh 0.
`CCc1nnc(NC(=O)CSc2ccc(-c3nc4ccc(C)cc4[nH]3)cn2)s1` gave SMARCA2 activ 8.7*, MITF TRPM1 HTS -15, SMARCA2 act conf 8.4* and VP16 Luc act 12*.
`N/C(=N\OC(=O)c1ccc2c(c1)OCO2)c1ccc(Cl)cc1` gave FGF22 binding 0, MLL AF4-AF9 inh 4, Wnt act -2, SMARCA2 activ 8.9*, esBAF inh 28, MITF TRPM1 HTS 106*, SMARCA2 act conf 10* and VP16 Luc act 6.8*.
`Cc1ccc(NC(=O)Nc2ccccc2)cc1[N+](=O)[O-]` gave SMARCA2 activ 0 and MITF TRPM1 HTS 28.
`Cc1cc(NC(=O)CSc2nc3sc4c(c3c(=O)n2C)CCCC4)no1` gave Wnt act -3, SMARCA2 activ -1, esBAF inh 1 and MITF TRPM1 HTS -8.
